Counter-ions that a name gives are not always drawn. ± gives the standard deviation of the averaged measurements.
Tests used:
[1] = system: Saccharomyces cerevisiae BY4741 SeMeCo community; experiment: mean cell size (pixel area) (pixels); higher = larger cells; settings: 10 µM; 24 h; SM minimal medium
How it was run: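 Yeast cells were fixed with paraformaldehyde, imaged by automated confocal microscopy and analysed in Harmony to obtain mean cell pixel area per well. They came from a four-plasmid fluorescent Saccharomyces cerevisiae BY4741 community, each plasmid complementing one auxotrophy and carrying a fluorescent marker. Before imaging, 70 µl of culture at OD600 = 0.3 was incubated for 24 h in SM medium in 384-well plates predosed acoustically with drug (final 10 µM). Values are means of 3 replicates. Same SeMeCo high-content imaging drug screen: Selleck FDA-approved drugs at 10 µM, 24 h in SM medium, 384-well plates, 3 replicates.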

[2] = system: Saccharomyces cerevisiae BY4741 SeMeCo community; experiment: z-score of prototroph abundance vs DMSO median; higher = larger share of this subpopulation than in DMSO controls; settings: 10 µM; 24 h; SM minimal medium; subpopulation (auxotrophy): Prototroph
How it was run: (§1)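 Four plasmids, each restoring a single auxotrophy and encoding a distinct fluorescent protein, were carried by a Saccharomyces cerevisiae BY4741 community. After overnight growth to OD600 1.0 and dilution to 0.3, 70 µl per well was grown for 24 h in minimal SM medium on 384-well plates acoustically predosed with library drugs at 10 µM final. Following paraformaldehyde fixation, automated confocal microscopy was used, with single-auxotroph fluorescent strains defining thresholds and autofluorescence correction. Subpopulation abundance was then scored as a z-score against the vehicle-well median.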

[3] = system: Saccharomyces cerevisiae BY4741 SeMeCo community; experiment: z-score of subpopulation abundance vs DMSO median, subpopulation auxotrophic for M; higher = larger share of this subpopulation than in DMSO controls; settings: 10 µM; 24 h; SM minimal medium; subpopulation (auxotrophy): M
How it was run: as §1

[4] = system: Saccharomyces cerevisiae BY4741 SeMeCo community; experiment: z-score of subpopulation abundance vs DMSO median, subpopulation auxotrophic for L; higher = larger share of this subpopulation than in DMSO controls; settings: 10 µM; 24 h; SM minimal medium; subpopulation (auxotrophy): L
How it was run: as §1

[5] = system: Saccharomyces cerevisiae BY4741 SeMeCo community; experiment: z-score of subpopulation abundance vs DMSO median, subpopulation auxotrophic for U; higher = larger share of this subpopulation than in DMSO controls; settings: 10 µM; 24 h; SM minimal medium; subpopulation (auxotrophy): U
How it was run: as §1

[6] = system: Saccharomyces cerevisiae BY4741 SeMeCo community; experiment: z-score of subpopulation abundance vs DMSO median, subpopulation auxotrophic for H; higher = larger share of this subpopulation than in DMSO controls; settings: 10 µM; 24 h; SM minimal medium; subpopulation (auxotrophy): H
How it was run: as §1

[7] = system: Saccharomyces cerevisiae BY4741 SeMeCo community; experiment: z-score of subpopulation abundance vs DMSO median, subpopulation auxotrophic for LU; higher = larger share of this subpopulation than in DMSO controls; settings: 10 µM; 24 h; SM minimal medium; subpopulation (auxotrophy): LU
How it was run: as §1

[8] = system: Saccharomyces cerevisiae BY4741 SeMeCo community; experiment: z-score of subpopulation abundance vs DMSO median, subpopulation auxotrophic for LM; higher = larger share of this subpopulation than in DMSO controls; settings: 10 µM; 24 h; SM minimal medium; subpopulation (auxotrophy): LM
How it was run: as §1

[9] = system: Saccharomyces cerevisiae BY4741 SeMeCo community; experiment: z-score of subpopulation abundance vs DMSO median, subpopulation auxotrophic for HM; higher = larger share of this subpopulation than in DMSO controls; settings: 10 µM; 24 h; SM minimal medium; subpopulation (auxotrophy): HM
How it was run: as §1

[10] = system: Saccharomyces cerevisiae BY4741 SeMeCo community; experiment: z-score of subpopulation abundance vs DMSO median, subpopulation auxotrophic for UM; higher = larger share of this subpopulation than in DMSO controls; settings: 10 µM; 24 h; SM minimal medium; subpopulation (auxotrophy): UM
How it was run: as §1

[11] = system: Saccharomyces cerevisiae BY4741 SeMeCo community; experiment: z-score of subpopulation abundance vs DMSO median, subpopulation auxotrophic for HL; higher = larger share of this subpopulation than in DMSO controls; settings: 10 µM; 24 h; SM minimal medium; subpopulation (auxotrophy): HL
How it was run: as §1

[12] = system: Saccharomyces cerevisiae BY4741 SeMeCo community; experiment: z-score of subpopulation abundance vs DMSO median, subpopulation auxotrophic for HLU; higher = larger share of this subpopulation than in DMSO controls; settings: 10 µM; 24 h; SM minimal medium; subpopulation (auxotrophy): HLU
How it was run: as §1

[13] = system: Saccharomyces cerevisiae BY4741 SeMeCo community; experiment: z-score of subpopulation abundance vs DMSO median, subpopulation auxotrophic for HLM; higher = larger share of this subpopulation than in DMSO controls; settings: 10 µM; 24 h; SM minimal medium; subpopulation (auxotrophy): HLM
How it was run: as §1

[14] = system: Saccharomyces cerevisiae BY4741 SeMeCo community; experiment: z-score of subpopulation abundance vs DMSO median, subpopulation auxotrophic for HUM; higher = larger share of this subpopulation than in DMSO controls; settings: 10 µM; 24 h; SM minimal medium; subpopulation (auxotrophy): HUM
How it was run: as §1

[15] = system: Saccharomyces cerevisiae BY4741 SeMeCo community; experiment: z-score of subpopulation abundance vs DMSO median, subpopulation auxotrophic for LUM; higher = larger share of this subpopulation than in DMSO controls; settings: 10 µM; 24 h; SM minimal medium; subpopulation (auxotrophy): LUM
How it was run: as §1

[16] = system: Saccharomyces cerevisiae BY4741 SeMeCo community; experiment: z-score of subpopulation abundance vs DMSO median, subpopulation auxotrophic for HLUM; higher = larger share of this subpopulation than in DMSO controls; settings: 10 µM; 24 h; SM minimal medium; subpopulation (auxotrophy): HLUM
How it was run: as §1

[17] = system: Saccharomyces cerevisiae BY4741 SeMeCo community; experiment: z-score of subpopulation abundance vs DMSO median, subpopulation auxotrophic for HU; higher = larger share of this subpopulation than in DMSO controls; settings: 10 µM; 24 h; SM minimal medium; subpopulation (auxotrophy): HU
How it was run: as §1

Compound	mean cell size [1]	z-score of prototroph abundance [2]	z-score of subpopulation abundance [3]	z-score of subpopulation abundance [4]	z-score of subpopulation abundance [5]	z-score of subpopulation abundance [6]	z-score of subpopulation abundance [7]	z-score of subpopulation abundance [8]	z-score of subpopulation abundance [9]	z-score of subpopulation abundance [10]	z-score of subpopulation abundance [11]	z-score of subpopulation abundance [12]	z-score of subpopulation abundance [13]	z-score of subpopulation abundance [14]	z-score of subpopulation abundance [15]	z-score of subpopulation abundance [16]	z-score of subpopulation abundance [17]
CC(C(O)c1ccc(O)cc1)N1CCC(Cc2ccccc2)CC1 (stereo not drawn) [Ifenprodil Tartrate]	12.5 ± 0.24	0.98	-0.68	-0.15	0.69	-0.73	-0.38	-0.75	-0.88	-0.03	-1.19	-1.12	-0.92	-1.27	-0.99	-1.11	
O=C(c1ccccc1)c1ccc2n1CCC2C(=O)O (stereo not drawn) [Ketorolac]	12.6 ± 0.32	0.73	0	-0.04	-0.78	-0.3	-0.64	0.62	-0.76	-1.16	0.33	-0.97	-0.11	-0.93	-0.52	-0.11	
CCC1(c2ccccc2)C(=O)NCNC1=O [Primidone]	12.6 ± 0.23		0.8	-0.17		-0.52	-0.48	-0.37	0.36	0.54	-0.36	-0.29	0.29	0.42	0.18	0.15	0.35
CC[C@H]1OC(=O)[C@H](C)[C@@H](O[C@H]2C[C@@](C)(OC)[C@@H](O)[C@H](C)O2)[C@H](C)[C@@H](O[C@@H]2O[C@H](C)C[C@H](N(C)C)[C@H]2O)[C@](C)(O)C[C@@H](C)C(=O)[C@H](C)[C@H]2OC(=O)O[C@@]21C [Erythromycin Cyclocarbonate]	12.19 ± 0.065	-1.17	-0.28	1.01	0.09	2.08	0.04	0.55	0.9	0.58	1.2	0.3	0.52	0.96	0.8	0.39	
CCCCCCCCCCCCCCCC[N+](C)(C)C [Cetrimonium Bromide (CTAB)]	10.8 ± 0.24	-15.6	-4.82	-1.79		9.21	3.88	3.5	10.1	12.1		19.1	50.7	34.1	20.6	29.4	12.8
Nc1ccc(S(=O)(=O)Nc2ncccn2)cc1 [Sulfadiazine]	12.34 ± 0.084	0.05	-0.51	0.86	-0.28	-0.65	0.22	-0.04	-0.44	-0.04	-0.65	0.31	0	-0.05	0.42	1.03	
Oc1c(Br)cc(Br)c2cccnc12 [Broxyquinoline]	14.7 ± 0.16	-16.8	3.22	0.17		11.6	6.62	5.88	27.7		10.5	27.1	49.4	15.8	12.8	44.9	
CC(=O)Oc1ccccc1C(=O)O [Aspirin]	12.5 ± 0.23		1.14	-0.15	-0.25	0.67	0.01	0.16	-0.38	-0.21	0.18	-0.85	0.21	-0.14	-0.25	-0.5	
O=C(O)c1cn(C2CC2)c2cc(N3CCNCC3)c(F)cc2c1=O [Ciprofloxacin hydrochloride hydrate]	12.4 ± 0.27	-0.74	0.57	-0.22		-0.88	0.43	-0.37	0.16		-0.26	0.36	0.11	0.96	0.41	0.98	0.3
O=C(O)c1cc(O)c2c(c1)[C@H]([C@H]1c3cc(C(=O)O)cc(O)c3C(=O)c3c(O[C@@H]4O[C@H](CO)[C@@H](O)[C@H](O)[C@H]4O)cccc31)c1cccc(O[C@@H]3O[C@H](CO)[C@@H](O)[C@H](O)[C@H]3O)c1C2=O [Sennoside A]	12.57 ± 0.12	0.91	-1.76	-0.65	0.7	0	0.29	-0.8	-1.46	-0.14		-0.71	-1.24	-0.7	-0.81		0.33
O=c1ccc2cc(O)c(O)cc2o1 [Esculetin]	12.7 ± 0.16	2.22	5.32	1.75	-7.81		-7.32	3.28		-8.53	2.44	-3.44	1.67	-4.69	-3.61	-0.38	-7.17
N[C@@H]1CONC1=O [D-Cycloserine]	11.8 ± 0.15	-0.18	-0.07	1.05	-1	1.3	-0.16	0.54			0.99	0.51	0.38	0.3	0.83	0.69	-0.43
C=CCCCCCCCCC(=O)[O-].C=CCCCCCCCCC(=O)[O-].[Zn+2] [Zinc Undecylenate]	11.6 ± 0.15		-3.83	-1.01	-0.17	-1.44	-1.37	-2.11		-2.31	-0.05	3.75	-0.76	-0.02	-0.54	3.48	2.38
O=C1N=C(O)NC1(c1ccccc1)c1ccccc1 [Phenytoin Sodium]	12.527 ± 0.0075	-0.72	-0.37	0.11	1.21	-0.03	0.96	-0.6		0.67		0.17	0.15	0.83	-0.31	1.18	-0.05
